# Measurements taken from PubChem BioAssay (Tox21).
# Results filed as inconclusive are left out. Entries that show only a call come without a potency. The source made the active and inactive calls. Calls come from the whole dose curve; as a rule, active = well fitted cell-killing curve with a large enough effect in the repeat runs; inconclusive = weak or mixed curves, or effect the other way; inactive = flat fitted curve, though single readings scatter.
# Key:
# [1] = cAMP Responsive Elements (CRE) small molecule antagonists, cell-based qHTS assay: qHTS cell viability counter screen (AID 2060913); note: nearly all actives have a fitted effect of over 40% in size
# Outline: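 CRE-bla HEK293T cells were seeded in assay medium with 10% dialyzed FBS, incubated 18 hrs at 37 C, then exposed to compounds plus 0.25 uM final NKH477 for 3 hrs. Viability was read by CellTiter-Glo luminescence after 30 min, in the same wells.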
# [2] = cAMP Responsive Elements (CRE) small molecule agonists, cell-based qHTS assay: qHTS cell viability counter screen (AID 2060914); note: nearly all actives have a fitted effect of over 50% in size
# Outline: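 Cytotoxicity was measured as ATP luminescence (CellTiter-Glo, 30 min at room temperature) in the same wells as the CRE-bla FRET read-out. HEK293T CRE-bla cells had 3 h compound exposure at 37C/5% CO2.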
Compound,Potency [1],Potency [2]
O=C(CCCN1CCC(n2c(=O)[nH]c3ccccc32)CC1)c1ccc(F)cc1,inactive,inactive
Cc1cnc[nH]1,inactive,inactive
CC(C#N)CCC#N (stereo not drawn),inactive,inactive
[N-]=[N+]=[N-],inactive,inactive
N#CC(C#N)=Cc1ccc(O)c(O)c1,inactive,inactive
CC[C@]1(O)CC[C@H]2[C@@H]3CCC4=CCCC[C@@H]4[C@H]3CC[C@@]21C,inactive,inactive
CCC/C(=N\OCC)C1=C(O)CC(CC(C)SCC)CC1=O (stereo not drawn),inactive,inactive
CCCCC(CC)COC(=O)OOC(C)(C)C (stereo not drawn),inactive,inactive
CCOc1cccc(C2(N3CCN(c4ccccc4)CC3)CCC(C)CC2)c1 (stereo not drawn),inactive,inactive
CC(=O)[O-].CC(=O)[O-].O.O.O.[Pb+2],inactive,inactive
CSC1=N[C@@](C)(c2ccccc2)C(=O)N1Nc1ccccc1,inactive,inactive
CC1(C)CC(=O)CC(C)(C)N1[O],inactive,inactive
CC(=O)[C@H]1CC[C@H]2[C@@H]3CC[C@H]4C[C@H](O)CC[C@]4(C)[C@H]3C(=O)C[C@]12C,inactive,inactive
N#Cc1ccc(Cl)cc1,inactive,inactive
O=c1ccc(=O)[nH][nH]1,inactive,inactive
CC(C(O)c1ccccc1)N(C)C/C=C/c1ccccc1 (stereo not drawn),–,inactive
CNC(=O)N(C)c1nc2ccccc2s1,inactive,inactive
